According to PubChem BioAssay (NCI):
About 83,000 compounds went through this panel and 20% of them were active in at least one assay; those are over-represented in the sample as a whole.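 Results are percent growth after 48 hours of single-concentration exposure. 100 means growth as in untreated cells, lower positive values show inhibition; negative values down to -100 show cell death.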 Active and inactive are the calls of the source. How the source made its calls: active means growth percent below 10; inactive means the rest.

Key:
Test in all cases: NCI-60 one-dose screen, 48 h (100 = growth as untreated, 0 = no growth, -100 = all killed)
Settings in all cases: 10 µM unless noted
NCI-H23 lung = tested on: NCI-H23 lung
NCI-H322M lung = tested on: NCI-H322M lung
HOP-62 NSCLC = tested on: HOP-62 NSCLC
NCI-H460 lung = tested on: NCI-H460 lung
HOP-92 NSCLC = tested on: HOP-92 NSCLC
NCI-H522 lung = tested on: NCI-H522 lung
A549/ATCC NSCLC = tested on: A549/ATCC NSCLC
786-0 renal = tested on: 786-0 renal
COLO 205 colon = tested on: COLO 205 colon
DU-145 prostate = tested on: DU-145 prostate

Measured: growth

CC1=C(C(=O)OCC2CCN(C(=O)OC(C)(C)C)CC2)[C@H](c2cccc(C#N)c2)C2=C(CC(C)(C)CC2=O)N1
active: NCI-H522 lung 8.74%
inactive: NCI-H23 lung 65.7% | NCI-H322M lung 68.4% | HOP-62 NSCLC 70.3% | NCI-H460 lung 12.8% | HOP-92 NSCLC 86.3% | A549/ATCC NSCLC 46.1% | 786-0 renal 62.8% | COLO 205 colon 50.9% | DU-145 prostate 52.5%

COC(=O)c1ccc(NC(=O)CSc2nc3ccccc3c(=O)n2-c2ccccc2)cc1
inactive: NCI-H23 lung 95.4% | NCI-H322M lung 103% | HOP-62 NSCLC 106% | NCI-H460 lung 99.2% | HOP-92 NSCLC 79.7% | NCI-H522 lung 80.6% | A549/ATCC NSCLC 88.8% | 786-0 renal 100% | COLO 205 colon 120% | DU-145 prostate 108%

COc1ccc(-c2nc(-c3ccccc3)c(-c3ccccc3)[nH]2)cc1OC1CCCCC1
inactive: NCI-H23 lung 89% | NCI-H322M lung 84.9% | HOP-62 NSCLC 105% | NCI-H460 lung 88.3% | HOP-92 NSCLC 69.6% | NCI-H522 lung 88.3% | A549/ATCC NSCLC 85.5% | 786-0 renal 102% | COLO 205 colon 98.1% | DU-145 prostate 99.7%

O=C(Nc1ccccc1O)c1ccc(-c2ccc(Cl)cc2Cl)o1
inactive: NCI-H23 lung 85% | NCI-H322M lung 101% | HOP-62 NSCLC 93.7% | NCI-H460 lung 98.2% | HOP-92 NSCLC 80.4% | NCI-H522 lung 91.4% | A549/ATCC NSCLC 102% | 786-0 renal 88.2% | COLO 205 colon 90.7% | DU-145 prostate 91%

O=S(=O)(c1ccc(NC(=S)NC23CC4CC(CC(C4)C2)C3)cc1)N1CCCCC1
active: HOP-92 NSCLC -8.91%
inactive: NCI-H23 lung 95.5% | NCI-H322M lung 102% | HOP-62 NSCLC 107% | NCI-H460 lung 36.3% | NCI-H522 lung 74.3% | A549/ATCC NSCLC 72.5% | 786-0 renal 92.3% | COLO 205 colon 119% | DU-145 prostate 41.4%

COC(=O)/C(CCC=C(C)C)=C1\[C@@H](OC(C)=O)C[C@@]2(C)[C@H]1CC(=O)N[C@H]1[C@@]3(C)CCNC(=O)[C@@H](C)[C@@H]3CC[C@@]12C
inactive: NCI-H23 lung 99.2% | NCI-H322M lung 98.3% | HOP-62 NSCLC 106% | NCI-H460 lung 109% | HOP-92 NSCLC 106% | NCI-H522 lung 96.6% | A549/ATCC NSCLC 106% | 786-0 renal 96.2% | COLO 205 colon 109% | DU-145 prostate 107%

COc1ccc(-n2c(C(O)c3ccccc3)n[nH]c2=S)cc1 (stereo not given)
inactive: NCI-H23 lung 101% | NCI-H322M lung 102% | HOP-62 NSCLC 92.5% | NCI-H460 lung 108% | HOP-92 NSCLC 83.6% | NCI-H522 lung 89.7% | A549/ATCC NSCLC 102% | 786-0 renal 99.1% | COLO 205 colon 110% | DU-145 prostate 113%

Nc1ncnc(N)c1NC(=O)c1ccc(OCc2ccccc2)cc1
inactive: NCI-H23 lung 105% | NCI-H322M lung 100% | HOP-62 NSCLC 104% | NCI-H460 lung 107% | HOP-92 NSCLC 106% | NCI-H522 lung 91.3% | A549/ATCC NSCLC 103% | 786-0 renal 104% | COLO 205 colon 103% | DU-145 prostate 111%

CC1=C(C(=O)OCC2CCN(C(=O)OC(C)(C)C)CC2)[C@@H](c2cccc(C#N)c2)C2=C(CC(C)(C)CC2=O)N1
active: NCI-H460 lung 8.58%
inactive: NCI-H23 lung 53.3% | NCI-H322M lung 57.1% | HOP-62 NSCLC 65.8% | HOP-92 NSCLC 79.9% | NCI-H522 lung 29.6% | A549/ATCC NSCLC 35.5% | 786-0 renal 41.5% | COLO 205 colon 38.6% | DU-145 prostate 38.5%

COc1ccc(/C=C2\CCC/C(=C\c3ccc(OC)c(OC)c3)C2=O)cc1OC
inactive: NCI-H23 lung 21.6% | NCI-H322M lung 45.4% | HOP-62 NSCLC 28.5% | HOP-92 NSCLC 106% | A549/ATCC NSCLC 13.8% | COLO 205 colon 22.6%
active: NCI-H460 lung -46.5% | NCI-H522 lung -14% | 786-0 renal 0.0865% | DU-145 prostate -33.9%

O=C(N/N=C/c1ccccc1O)C(=O)Nc1ccc(F)cc1
active: COLO 205 colon 9.67%
inactive: NCI-H23 lung 57.7% | NCI-H322M lung 26.6% | HOP-62 NSCLC 50.1% | NCI-H460 lung 23.1% | HOP-92 NSCLC 65% | NCI-H522 lung 15.7% | A549/ATCC NSCLC 44.8% | 786-0 renal 53.8% | DU-145 prostate 46.5%

O=C1c2cc(I)ccc2Oc2cc([N+](=O)[O-])ccc2N1c1ccc(Cl)cc1F
inactive: NCI-H23 lung 87.7% | NCI-H322M lung 93.4% | HOP-62 NSCLC 89.9% | NCI-H460 lung 90.4% | HOP-92 NSCLC 88.3% | NCI-H522 lung 65.7% | A549/ATCC NSCLC 78.2% | 786-0 renal 98% | COLO 205 colon 106% | DU-145 prostate 97.9%

Clc1ccc(Nc2nnc(-c3ccc4c(c3)OCO4)o2)cc1
inactive: NCI-H23 lung 101% | NCI-H322M lung 98.9% | HOP-62 NSCLC 114% | NCI-H460 lung 103% | HOP-92 NSCLC 99.8% | NCI-H522 lung 80.9% | A549/ATCC NSCLC 97.8% | 786-0 renal 97.9% | COLO 205 colon 107% | DU-145 prostate 98.9%

FC(F)(F)c1cccc(CNC2CCN(CCc3ccccc3)CC2)c1
inactive: NCI-H23 lung 71.6% | NCI-H322M lung 84% | HOP-62 NSCLC 91.1% | NCI-H460 lung 59.8% | HOP-92 NSCLC 15.7% | NCI-H522 lung 86.7% | A549/ATCC NSCLC 77.5% | 786-0 renal 78.6% | COLO 205 colon 76.2% | DU-145 prostate 59.1%
